The results in this text go back to publication PMC7862700, “An all-to-all approach to the identification of sequence-specific readers for epigenetic DNA modifications on cytosine”.

Holding throughout (assay): DAPPL (digital affinity profiling via proximity ligation, sequencing); 10 mM Tris-HCl pH 7.5, 50 mM NaCl, 1 mM DTT, 4% glycerol, room temperature, 30 min; GST-TFs on glutathione beads, 16-mer random dsDNA library, 0.1% formaldehyde crosslink after washing; high values mean tight binding
One experiment addresses T1, FLI1 (Homo sapiens, UniProt Q01543 1-452).
T1 sequence: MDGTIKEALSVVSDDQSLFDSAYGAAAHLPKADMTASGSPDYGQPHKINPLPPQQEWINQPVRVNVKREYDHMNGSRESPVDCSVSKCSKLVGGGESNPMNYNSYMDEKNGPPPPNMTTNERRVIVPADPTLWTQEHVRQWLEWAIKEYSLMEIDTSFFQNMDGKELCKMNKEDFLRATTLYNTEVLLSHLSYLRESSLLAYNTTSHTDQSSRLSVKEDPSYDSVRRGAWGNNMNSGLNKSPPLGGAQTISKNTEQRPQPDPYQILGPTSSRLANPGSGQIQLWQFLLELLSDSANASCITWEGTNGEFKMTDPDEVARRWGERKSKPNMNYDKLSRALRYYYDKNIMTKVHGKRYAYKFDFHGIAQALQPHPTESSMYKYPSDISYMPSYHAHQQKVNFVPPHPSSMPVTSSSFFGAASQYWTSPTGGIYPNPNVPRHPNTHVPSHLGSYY
The conditions noted are these: protein: recombinant; tags: N-terminal GST; dsDNA, one strand shown. A digest of the protocol:
(§1)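 Pools of DNA-barcoded human transcription factors, expressed in yeast as GST fusions on glutathione beads and combined with a tag-only sample, were incubated with 200 nmole of a 16-mer random double-stranded DNA library. Incubation took 30 min at room temperature in Tris/NaCl/DTT/glycerol buffer and was followed by washing, 0.1% formaldehyde crosslinking, proximity ligation (BsaI/T4 ligase, 1 h, 37 °C), PCR amplification and sequencing on an Illumina NextSeq500. Binding signal is the ratio of a hexamer's read frequency for a factor to its frequency for the tag-only sample.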

The next experiment concerns the target T2, ELK1 (Homo sapiens, UniProt P19419 1-428).
T2 sequence: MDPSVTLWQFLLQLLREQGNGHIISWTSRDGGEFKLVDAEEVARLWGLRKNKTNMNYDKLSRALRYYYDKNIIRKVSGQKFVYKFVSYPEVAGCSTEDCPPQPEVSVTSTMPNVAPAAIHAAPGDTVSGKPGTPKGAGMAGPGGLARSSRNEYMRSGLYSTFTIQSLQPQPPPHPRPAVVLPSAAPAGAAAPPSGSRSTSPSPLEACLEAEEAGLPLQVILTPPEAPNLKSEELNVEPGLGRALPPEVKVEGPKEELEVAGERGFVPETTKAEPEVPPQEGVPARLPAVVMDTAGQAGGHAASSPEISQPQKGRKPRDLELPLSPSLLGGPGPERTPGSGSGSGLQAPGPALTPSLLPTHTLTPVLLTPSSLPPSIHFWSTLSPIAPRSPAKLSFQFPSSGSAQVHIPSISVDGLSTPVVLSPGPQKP
Conditions: protein: recombinant; tags: N-terminal GST; dsDNA, one strand shown. A digest of the protocol:
as §1

In the next experiment the target is T3, GABPA (Homo sapiens, UniProt Q06546 1-454).
T3 sequence: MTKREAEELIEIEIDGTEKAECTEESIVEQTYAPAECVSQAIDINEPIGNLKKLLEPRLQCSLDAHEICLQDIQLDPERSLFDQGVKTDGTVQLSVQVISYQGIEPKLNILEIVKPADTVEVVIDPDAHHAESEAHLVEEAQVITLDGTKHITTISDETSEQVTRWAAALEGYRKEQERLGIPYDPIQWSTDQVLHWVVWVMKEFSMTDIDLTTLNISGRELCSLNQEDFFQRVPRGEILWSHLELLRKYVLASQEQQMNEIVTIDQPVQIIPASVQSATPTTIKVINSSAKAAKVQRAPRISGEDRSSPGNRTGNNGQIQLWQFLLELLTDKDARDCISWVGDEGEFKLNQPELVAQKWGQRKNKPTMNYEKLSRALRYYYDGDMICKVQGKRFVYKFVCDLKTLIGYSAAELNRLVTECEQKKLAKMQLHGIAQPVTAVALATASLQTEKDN
Conditions: protein: recombinant; tags: N-terminal GST; dsDNA, one strand shown. The gist of the method:
as §1

The next experiment concerns the target T4, ERG (Homo sapiens, UniProt P11308 1-479).
T4 sequence: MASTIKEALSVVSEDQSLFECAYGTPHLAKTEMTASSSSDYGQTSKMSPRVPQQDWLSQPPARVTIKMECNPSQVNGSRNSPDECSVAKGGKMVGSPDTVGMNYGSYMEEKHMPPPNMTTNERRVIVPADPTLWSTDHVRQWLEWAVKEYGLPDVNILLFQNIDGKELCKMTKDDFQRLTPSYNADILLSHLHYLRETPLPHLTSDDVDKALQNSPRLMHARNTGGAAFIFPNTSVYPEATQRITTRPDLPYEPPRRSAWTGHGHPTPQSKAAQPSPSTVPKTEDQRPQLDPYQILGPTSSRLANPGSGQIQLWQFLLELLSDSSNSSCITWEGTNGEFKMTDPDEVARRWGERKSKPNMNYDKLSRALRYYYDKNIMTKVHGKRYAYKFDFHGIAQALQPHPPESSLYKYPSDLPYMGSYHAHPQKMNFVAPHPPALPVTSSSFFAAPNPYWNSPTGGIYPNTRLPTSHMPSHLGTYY
The conditions noted are these: protein: recombinant; tags: N-terminal GST; dsDNA, one strand shown. The gist of the method: as §1

In another experiment the target is ELF1 (Homo sapiens, UniProt P32519 1-619). The conditions noted are these: protein: recombinant; tags: N-terminal GST; dsDNA, one strand shown. The gist of the method: as §1
In the next experiment the target is T5, EHF (Homo sapiens, UniProt Q9NZC4 1-300).
T5 sequence: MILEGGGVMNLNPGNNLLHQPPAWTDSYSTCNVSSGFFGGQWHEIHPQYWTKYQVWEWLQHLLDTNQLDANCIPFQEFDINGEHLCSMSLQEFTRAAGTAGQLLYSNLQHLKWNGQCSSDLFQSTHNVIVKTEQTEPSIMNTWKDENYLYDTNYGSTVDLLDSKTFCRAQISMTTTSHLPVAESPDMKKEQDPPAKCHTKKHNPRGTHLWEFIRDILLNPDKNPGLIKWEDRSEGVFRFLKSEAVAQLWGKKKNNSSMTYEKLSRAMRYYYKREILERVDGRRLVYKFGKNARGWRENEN
Conditions: protein: recombinant; tags: N-terminal GST; dsDNA, one strand shown. A digest of the protocol: as §1

Another experiment concerns the target SPIB (Homo sapiens, UniProt Q01892 1-262). Conditions: protein: recombinant; tags: N-terminal GST; dsDNA, one strand shown. A digest of the protocol: as §1
A further experiment has as its target T6, ELK3 (Homo sapiens, UniProt P41970 1-407).
T6 sequence: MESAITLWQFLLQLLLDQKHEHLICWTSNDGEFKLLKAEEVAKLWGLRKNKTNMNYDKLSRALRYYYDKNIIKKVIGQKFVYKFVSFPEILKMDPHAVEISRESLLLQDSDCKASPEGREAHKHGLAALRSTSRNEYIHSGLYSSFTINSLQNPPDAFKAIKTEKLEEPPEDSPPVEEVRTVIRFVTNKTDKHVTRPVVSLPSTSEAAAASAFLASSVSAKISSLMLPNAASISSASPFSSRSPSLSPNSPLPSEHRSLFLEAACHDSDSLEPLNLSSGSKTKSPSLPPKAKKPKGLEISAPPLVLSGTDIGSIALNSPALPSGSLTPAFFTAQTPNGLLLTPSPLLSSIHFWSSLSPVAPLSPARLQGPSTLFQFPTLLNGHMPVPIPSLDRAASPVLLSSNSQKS
Conditions: protein: recombinant; tags: N-terminal GST; dsDNA, one strand shown. A digest of the protocol:
as §1

Another experiment addresses T7, FEV (Homo sapiens, UniProt Q99581 1-238).
T7 sequence: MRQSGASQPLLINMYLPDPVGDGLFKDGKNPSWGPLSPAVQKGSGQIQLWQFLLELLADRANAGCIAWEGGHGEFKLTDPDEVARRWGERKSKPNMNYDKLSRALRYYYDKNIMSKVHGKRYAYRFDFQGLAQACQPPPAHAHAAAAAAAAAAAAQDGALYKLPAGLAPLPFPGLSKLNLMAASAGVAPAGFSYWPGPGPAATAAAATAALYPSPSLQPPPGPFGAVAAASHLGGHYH
The conditions noted are these: protein: recombinant; tags: N-terminal GST; dsDNA, one strand shown. A digest of the protocol:
as §1

The target of another experiment is ETV5 (Homo sapiens, UniProt P41161 1-510). The conditions noted are these: protein: recombinant; tags: N-terminal GST; dsDNA, one strand shown. A digest of the protocol: as §1
A further experiment concerns the target HSF1 (Homo sapiens, UniProt Q00613 1-529). Conditions: protein: recombinant; tags: N-terminal GST; chain copies: 3; dsDNA, one strand shown. A digest of the protocol:
as §1

The target of the next experiment is T8, SPIC (Homo sapiens, UniProt Q8N5J4 1-248).
T8 sequence: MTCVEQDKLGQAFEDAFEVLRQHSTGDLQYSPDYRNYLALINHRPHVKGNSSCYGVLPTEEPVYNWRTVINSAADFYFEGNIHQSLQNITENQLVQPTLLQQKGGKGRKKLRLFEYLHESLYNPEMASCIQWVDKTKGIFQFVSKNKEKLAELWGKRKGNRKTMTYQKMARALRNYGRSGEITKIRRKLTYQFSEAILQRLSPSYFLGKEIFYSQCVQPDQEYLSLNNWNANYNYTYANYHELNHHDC
The conditions noted are these: protein: recombinant; tags: N-terminal GST; dsDNA, one strand shown. The gist of the method: as §1

For another experiment, the target named is ELF4 (Homo sapiens, UniProt Q99607 1-663). Conditions: protein: recombinant; tags: N-terminal GST; dsDNA, one strand shown. The gist of the method:
as §1

A further experiment concerns the target T9, ELK4 (Homo sapiens, UniProt P28324-2 1-405).
T9 sequence: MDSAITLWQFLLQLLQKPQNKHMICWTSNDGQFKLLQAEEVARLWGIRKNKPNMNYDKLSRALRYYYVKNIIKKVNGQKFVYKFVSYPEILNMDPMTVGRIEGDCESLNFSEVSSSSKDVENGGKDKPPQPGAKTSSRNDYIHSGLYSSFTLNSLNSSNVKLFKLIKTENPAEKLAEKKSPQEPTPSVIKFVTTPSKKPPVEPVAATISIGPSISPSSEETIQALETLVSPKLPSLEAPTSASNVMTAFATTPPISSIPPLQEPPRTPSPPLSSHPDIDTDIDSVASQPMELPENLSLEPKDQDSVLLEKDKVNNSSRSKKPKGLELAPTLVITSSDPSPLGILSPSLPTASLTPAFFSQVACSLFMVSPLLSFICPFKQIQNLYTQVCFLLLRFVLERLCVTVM
The conditions noted are these: protein: recombinant; tags: N-terminal GST; dsDNA, one strand shown. The gist of the method:
as §1

For a further experiment, the target named is T10, ETV2 (Homo sapiens, UniProt O00321 1-342).
T10 sequence: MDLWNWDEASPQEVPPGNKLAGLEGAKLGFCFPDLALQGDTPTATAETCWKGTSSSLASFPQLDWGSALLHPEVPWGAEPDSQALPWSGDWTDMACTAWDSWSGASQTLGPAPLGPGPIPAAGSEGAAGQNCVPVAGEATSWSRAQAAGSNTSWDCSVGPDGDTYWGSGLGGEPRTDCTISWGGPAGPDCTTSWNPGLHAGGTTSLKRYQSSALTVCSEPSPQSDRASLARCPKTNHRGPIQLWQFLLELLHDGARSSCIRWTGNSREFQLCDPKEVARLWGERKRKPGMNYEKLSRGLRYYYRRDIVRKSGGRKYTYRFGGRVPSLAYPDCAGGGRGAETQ
The conditions noted are these: protein: recombinant; tags: N-terminal GST; dsDNA, one strand shown. A digest of the protocol:
as §1

In a further experiment the target is T11, ELF3 (Homo sapiens, UniProt P78545 1-371).
T11 sequence: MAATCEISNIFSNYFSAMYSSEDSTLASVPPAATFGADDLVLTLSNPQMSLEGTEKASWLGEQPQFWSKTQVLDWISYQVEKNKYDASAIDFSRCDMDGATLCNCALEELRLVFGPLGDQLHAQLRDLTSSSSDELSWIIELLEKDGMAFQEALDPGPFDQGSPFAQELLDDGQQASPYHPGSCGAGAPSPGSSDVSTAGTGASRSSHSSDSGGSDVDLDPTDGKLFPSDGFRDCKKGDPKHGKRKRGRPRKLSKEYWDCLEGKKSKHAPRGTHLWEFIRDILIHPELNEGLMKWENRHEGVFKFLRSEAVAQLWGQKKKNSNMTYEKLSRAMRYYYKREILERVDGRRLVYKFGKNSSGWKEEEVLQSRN
Conditions: protein: recombinant; tags: N-terminal GST; dsDNA, one strand shown. A digest of the protocol:
as §1

The target of another experiment is CRX (Homo sapiens, UniProt O43186 1-299). Conditions: protein: recombinant; tags: N-terminal GST; dsDNA, one strand shown. A digest of the protocol: as §1
The target of another experiment is ETV1 (Homo sapiens, UniProt P50549 1-477). The conditions noted are these: protein: recombinant; tags: N-terminal GST; dsDNA, one strand shown. A digest of the protocol: as §1
Chain of ETV1 (P50549 whole entry): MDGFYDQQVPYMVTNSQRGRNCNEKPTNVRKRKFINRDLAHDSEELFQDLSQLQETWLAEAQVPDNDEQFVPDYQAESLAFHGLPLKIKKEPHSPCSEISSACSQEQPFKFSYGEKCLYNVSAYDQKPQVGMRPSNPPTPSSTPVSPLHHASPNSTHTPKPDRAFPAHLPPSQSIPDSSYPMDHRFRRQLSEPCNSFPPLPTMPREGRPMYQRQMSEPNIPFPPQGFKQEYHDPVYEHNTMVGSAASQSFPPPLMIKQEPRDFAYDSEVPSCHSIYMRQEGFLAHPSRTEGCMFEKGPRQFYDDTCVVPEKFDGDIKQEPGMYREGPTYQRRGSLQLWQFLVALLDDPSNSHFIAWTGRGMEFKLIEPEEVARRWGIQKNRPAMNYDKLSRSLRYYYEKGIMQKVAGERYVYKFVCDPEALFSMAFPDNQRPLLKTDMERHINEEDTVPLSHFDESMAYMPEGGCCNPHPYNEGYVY

Chain of ETV5 (P41161 whole entry): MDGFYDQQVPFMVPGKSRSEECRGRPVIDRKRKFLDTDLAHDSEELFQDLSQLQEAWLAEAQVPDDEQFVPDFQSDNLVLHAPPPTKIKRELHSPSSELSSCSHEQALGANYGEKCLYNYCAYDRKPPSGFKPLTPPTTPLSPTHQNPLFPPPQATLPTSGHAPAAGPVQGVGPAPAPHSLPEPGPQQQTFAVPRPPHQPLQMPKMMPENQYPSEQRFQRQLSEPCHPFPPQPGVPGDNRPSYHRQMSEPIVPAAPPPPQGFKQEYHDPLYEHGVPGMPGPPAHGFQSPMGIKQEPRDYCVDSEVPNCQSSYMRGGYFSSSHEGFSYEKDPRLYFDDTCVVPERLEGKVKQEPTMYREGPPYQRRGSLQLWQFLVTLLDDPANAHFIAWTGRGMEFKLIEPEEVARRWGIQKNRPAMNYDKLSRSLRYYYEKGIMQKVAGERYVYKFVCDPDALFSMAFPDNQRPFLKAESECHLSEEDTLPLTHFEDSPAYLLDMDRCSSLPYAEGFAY
Chain of CRX (O43186 whole entry): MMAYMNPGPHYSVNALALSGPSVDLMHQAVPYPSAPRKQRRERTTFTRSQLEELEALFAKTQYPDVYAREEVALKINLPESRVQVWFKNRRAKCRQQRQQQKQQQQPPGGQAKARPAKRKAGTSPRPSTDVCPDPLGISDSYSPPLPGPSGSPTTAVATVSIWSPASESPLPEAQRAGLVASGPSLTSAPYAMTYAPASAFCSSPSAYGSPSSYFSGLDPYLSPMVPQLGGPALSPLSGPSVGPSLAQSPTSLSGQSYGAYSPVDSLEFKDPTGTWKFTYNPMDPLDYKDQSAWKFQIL
Chain of SPIB (Q01892 whole entry): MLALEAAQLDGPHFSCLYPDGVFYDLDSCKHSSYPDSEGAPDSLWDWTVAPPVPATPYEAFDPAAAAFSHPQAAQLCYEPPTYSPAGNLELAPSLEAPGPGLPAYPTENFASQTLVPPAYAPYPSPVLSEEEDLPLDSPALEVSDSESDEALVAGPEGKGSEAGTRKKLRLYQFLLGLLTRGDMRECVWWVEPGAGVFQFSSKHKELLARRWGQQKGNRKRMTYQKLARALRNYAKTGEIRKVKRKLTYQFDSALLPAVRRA
Chain of ELF1 (P32519 whole entry): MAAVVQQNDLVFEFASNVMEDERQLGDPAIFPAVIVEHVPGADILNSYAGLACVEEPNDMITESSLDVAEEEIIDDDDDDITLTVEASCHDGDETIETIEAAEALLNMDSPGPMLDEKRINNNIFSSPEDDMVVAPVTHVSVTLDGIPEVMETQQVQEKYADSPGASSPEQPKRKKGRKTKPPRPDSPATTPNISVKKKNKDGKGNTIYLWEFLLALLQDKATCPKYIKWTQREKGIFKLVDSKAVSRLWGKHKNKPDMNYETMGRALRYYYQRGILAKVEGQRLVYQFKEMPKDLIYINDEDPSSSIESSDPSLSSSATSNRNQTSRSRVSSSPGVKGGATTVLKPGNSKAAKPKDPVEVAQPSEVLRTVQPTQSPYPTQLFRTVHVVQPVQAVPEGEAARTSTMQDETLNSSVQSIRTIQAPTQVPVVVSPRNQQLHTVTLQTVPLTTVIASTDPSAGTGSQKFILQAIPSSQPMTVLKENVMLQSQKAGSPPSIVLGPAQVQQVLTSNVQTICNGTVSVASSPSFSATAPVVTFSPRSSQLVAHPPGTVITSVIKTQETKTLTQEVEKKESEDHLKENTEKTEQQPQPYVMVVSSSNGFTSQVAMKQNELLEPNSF
Chain of HSF1 (Q00613 whole entry): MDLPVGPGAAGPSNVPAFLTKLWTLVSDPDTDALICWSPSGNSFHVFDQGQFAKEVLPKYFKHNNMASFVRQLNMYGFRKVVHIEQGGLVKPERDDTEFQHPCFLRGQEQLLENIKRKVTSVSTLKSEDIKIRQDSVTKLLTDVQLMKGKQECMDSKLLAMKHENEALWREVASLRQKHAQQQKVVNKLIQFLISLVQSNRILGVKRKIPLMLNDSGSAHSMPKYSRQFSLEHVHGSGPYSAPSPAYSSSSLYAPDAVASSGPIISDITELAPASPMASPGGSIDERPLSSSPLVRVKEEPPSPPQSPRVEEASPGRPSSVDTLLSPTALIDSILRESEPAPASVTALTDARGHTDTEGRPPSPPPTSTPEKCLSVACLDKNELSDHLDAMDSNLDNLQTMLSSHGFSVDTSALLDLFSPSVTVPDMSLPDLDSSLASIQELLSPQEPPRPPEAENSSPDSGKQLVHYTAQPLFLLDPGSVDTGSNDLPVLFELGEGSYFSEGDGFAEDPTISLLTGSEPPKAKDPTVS
Chain of ELF4 (Q99607 whole entry): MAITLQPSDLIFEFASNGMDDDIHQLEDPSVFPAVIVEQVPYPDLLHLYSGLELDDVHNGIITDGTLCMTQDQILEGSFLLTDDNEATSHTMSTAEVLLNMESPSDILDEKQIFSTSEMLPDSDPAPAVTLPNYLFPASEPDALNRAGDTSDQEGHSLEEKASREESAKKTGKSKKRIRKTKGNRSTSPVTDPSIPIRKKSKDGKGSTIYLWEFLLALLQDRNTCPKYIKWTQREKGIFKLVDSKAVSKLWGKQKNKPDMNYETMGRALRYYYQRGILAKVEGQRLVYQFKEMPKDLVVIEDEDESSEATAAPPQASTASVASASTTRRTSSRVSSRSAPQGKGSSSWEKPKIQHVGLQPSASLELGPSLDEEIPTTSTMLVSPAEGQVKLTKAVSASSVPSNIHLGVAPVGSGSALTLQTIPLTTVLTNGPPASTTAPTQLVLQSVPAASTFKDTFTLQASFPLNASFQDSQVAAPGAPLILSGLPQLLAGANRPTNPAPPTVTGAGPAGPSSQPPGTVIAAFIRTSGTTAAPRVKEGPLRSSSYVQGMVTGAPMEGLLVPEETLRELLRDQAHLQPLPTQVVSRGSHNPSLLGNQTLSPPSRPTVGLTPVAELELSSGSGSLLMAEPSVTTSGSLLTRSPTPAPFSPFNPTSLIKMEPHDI

ATCTGA: the binding signal in the experiment with FLI1 is 1.08 fold enrichment (6-mer frequency, TF over GST control); with ELK1, 1.08 fold enrichment (6-mer frequency, TF over GST control); with GABPA, 1.21 fold enrichment (6-mer frequency, TF over GST control); with ERG it was 1.07 fold enrichment (6-mer frequency, TF over GST control); in the experiment with ELF1 it was 1.16 fold enrichment (6-mer frequency, TF over GST control); with EHF, 1.17 fold enrichment (6-mer frequency, TF over GST control). Moreover, the binding signal with SPIB was 1.17 fold enrichment (6-mer frequency, TF over GST control); in the experiment with ELK3, 1.2 fold enrichment (6-mer frequency, TF over GST control); in the experiment with FEV, 1.1 fold enrichment (6-mer frequency, TF over GST control); with ETV5, 1.07 fold enrichment (6-mer frequency, TF over GST control); with HSF1 it was 1.16 fold enrichment (6-mer frequency, TF over GST control); with SPIC it was 1.21 fold enrichment (6-mer frequency, TF over GST control). Also, the binding signal with ELF4 is 1.09 fold enrichment (6-mer frequency, TF over GST control); with ELK4 it was 1.2 fold enrichment (6-mer frequency, TF over GST control); with ETV2, 1.01 fold enrichment (6-mer frequency, TF over GST control); with ELF3, 1.12 fold enrichment (6-mer frequency, TF over GST control); with CRX it was 1.4 fold enrichment (6-mer frequency, TF over GST control); in the experiment with ETV1, 1.24 fold enrichment (6-mer frequency, TF over GST control).
